This is a sample that favours compounds with a hit; in the whole collection about 2.8% have one here.
POLI inh: DNA polymerase iota (human) inhibition; Q9UNA4; Pol iota fluorescent replication assay, 10 min; Potency, µM (series often up to 115 µM), for inactives: at the highest dose activity, negative = inhibition, actives largely listed as inhibitors; 390,000 tested, 1% active; note: potency is the fitted concentration of half-maximal effect
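Pol iota at 10 nM preincubated 15 min with compounds at room temperature; reaction started with fluorescent substrate, 50 nM final. Fluorescence read kinetically at 0 and 10 min; buffer-only wells as negative control.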
PI4K2A block: blocks human PI4K2A kinase activity; activity change, negative = inhibition, % at 76.9 µM; purified PI4K2A, ADP-Glo luminescence, 1 h; active compounds read low; AID 1346378; 420,000 tested, 0.13% active; in the data active = activity change below about -50%; inconclusive = mostly about -30% to -49%;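 note: -100% = wells without enzyme as full effect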
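In this quantitative HTS, ADP production by PI4K2A was quantified luminescently after 1 h at ambient temperature; 100 microM adenosine served as plate-quality control.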
Pol beta inh: inhibitors of human DNA polymerase beta; Pol beta primer extension/strand displacement, fluorescence kinetic; Potency, µM (top dose mostly 114 µM), for inactives: at the highest dose activity change, negative = inhibition, most hits filed as inhibitors; 340,000 tested, 1.3% active; AID 485314; note: potency is the fitted concentration of half-maximal effect; % is set by controls: 0 for no effect and ±100 for the full control effect
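Enzyme-only controls used 10 nM Pol beta; buffer lacking enzyme served as negative control. Compound preincubated 15 min, then 50 nM substrate added; 0 and 10 min reads at room temperature.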
Pol eta inh-1: DNA polymerase eta (human) inhibition | Potency, µM (highest dose often 114 µM), inactives show at the highest dose activity change, negative = inhibition, actives largely listed as inhibitors | AID 588591 | recombinant Pol eta, fluorescent DNA replication assay | 390,000 tested, 1.2% active | Q9Y253; note: potency is the fitted concentration of half-maximal effect; % is set by controls: 0 for no effect and ±100 for the full control effect
Target sequence (Q9Y253 whole entry, looked up): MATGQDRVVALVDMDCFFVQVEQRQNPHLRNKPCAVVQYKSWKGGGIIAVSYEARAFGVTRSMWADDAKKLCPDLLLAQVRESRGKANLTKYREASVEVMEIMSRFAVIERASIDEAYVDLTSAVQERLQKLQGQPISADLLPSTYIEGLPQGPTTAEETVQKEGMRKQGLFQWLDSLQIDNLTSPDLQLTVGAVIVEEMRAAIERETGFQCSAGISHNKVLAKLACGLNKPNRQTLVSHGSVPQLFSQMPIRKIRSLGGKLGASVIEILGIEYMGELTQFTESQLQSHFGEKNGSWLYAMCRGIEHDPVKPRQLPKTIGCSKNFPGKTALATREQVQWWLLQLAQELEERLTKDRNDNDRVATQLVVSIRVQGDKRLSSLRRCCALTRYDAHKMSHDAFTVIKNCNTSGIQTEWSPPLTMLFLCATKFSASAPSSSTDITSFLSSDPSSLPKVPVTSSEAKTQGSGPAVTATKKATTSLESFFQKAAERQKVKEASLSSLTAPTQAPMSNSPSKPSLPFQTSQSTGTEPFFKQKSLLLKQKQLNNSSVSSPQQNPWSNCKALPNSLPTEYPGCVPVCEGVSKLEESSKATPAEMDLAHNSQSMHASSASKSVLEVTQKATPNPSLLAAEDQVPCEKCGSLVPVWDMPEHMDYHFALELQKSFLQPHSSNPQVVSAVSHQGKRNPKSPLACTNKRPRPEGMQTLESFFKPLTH
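Fluorescent replication assay: 50 nM final substrate added after a 15 min room-temperature compound preincubation with 10 nM enzyme. Signal taken at 0 min and again at 10 min.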
Pol kappa inh-1: inhibitors of human DNA polymerase kappa. Q9UBT6. purified Pol kappa, fluorescent DNA synthesis assay, 10 min. Potency, µM (doses to about 107 µM), inactives show at the top dose activity, negative = inhibition, most hits filed as inhibitors. 400,000 tested, 0.53% active. AID 588579; note: potency is the fitted concentration of half-maximal effect; % is set by controls: 0 for no effect and ±100 for the full control effect
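Kinetic fluorescence readout at 0 and 10 min followed reaction start with substrate at 50 nM final. Beforehand, enzyme (10 nM Pol kappa) stood 15 min with compound at room temperature; buffer-only wells were negative controls.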
PI5P4Ka inh: blocks human PI5P4K alpha kinase activity; max response, %; PI5P4Kalpha enzyme, ADP-Glo luminescence, 60 min; active compounds read low; P48426; 330,000 tested, 1.2% active; active = max response of -50% or lower; inconclusive = between -30% and -50%; inactive = -30% or higher; note: value at the top dose of about 77 µM; % is set by controls: 0 for no effect and ±100 for the full control effect
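Controls without substrate or without enzyme flank wells where PI5P4Kalpha converts substrate using 5 microM ATP (final). Incubation lasts 60 minutes at room temperature; ADP formed is read by ADP-Glo luminescence.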
TbPGK inh: blocks T. brucei phosphoglycerate kinase; 500 tested, 79% active; TbPGK coupled GAPDH assay, Kinase-Glo luminescence; Potency, µM (doses to about 57.5 µM), for inactives: at the highest dose activity change, negative = inhibition, actives largely listed as inhibitors; AID 686980; shares compounds with Pol kappa inh-1; note: potency is the fitted concentration of half-maximal effect; % is set by controls: 0 for no effect and ±100 for the full control effect; nearly all actives have a fitted effect of over 65% in size
Pol iota confirm: Confirm cherry-picked inhibitors of human polymerase iota | Potency, µM, actives largely listed as inhibitors | 1,500 tested, 77% active | shares compounds with Pol kappa inh-1 | Pol iota primer extension, TAMRA/BHQ fluorescence | AID 720496; note: potency is the fitted concentration of half-maximal effect
Pol kappa inh-2: confirmation of human DNA polymerase kappa inhibitors | shares compounds with Pol eta inh-1 | purified Pol-kappa, fluorescent strand-displacement substrate | Potency, µM, actives largely listed as inhibitors | 920 tested, 76% active | AID 720501; note: potency is the fitted concentration of half-maximal effect
Pol eta inh-2: Pol eta (human) inhibition, cherry-pick confirmation. shares compounds with Pol eta inh-1. Pol eta primer extension, TAMRA/BHQ fluorescence, 10 min. Potency, µM, hits mostly inhibitors. 2,600 tested, 64% active. AID 720502; note: potency is the fitted concentration of half-maximal effect
The depositor's hits bear a star; ? = inconclusive; . = no result shown; [ ] = another dose, or the depositor's remark. Unless noted, calls come from the whole dose curve; as a rule, active = well fitted curve in the direction sought with a large enough effect; inconclusive = small, poorly fitted or top-dose-only effect, or another doubt; inactive = no such curve, though single readings can be large; an effect the other way counts as inactive or inconclusive.

SMILES | POLI inh | PI4K2A block | Pol beta inh | Pol eta inh-1 | Pol kappa inh-1 | PI5P4Ka inh | Pol iota confirm | Pol eta inh-2 | others
Cc1ccc2c(c1)-c1c(cnn1CC(=O)NCCc1cccc(F)c1)CO2 | . | 2 | . | . | . | . | . | .
NC(CSC1(c2ccc(Cl)cc2)c2ccccc2-c2ccccc21)C(=O)O (stereo not drawn) | ? | 0 | . | ? | -9% | ? | . | ?
COc1ccccc1NC(=O)C1=C(C)Nc2ncnn2C1c1ccc[nH]1 (stereo not drawn) | 79µM* | -8 | 16µM* | 32µM* | 5%[60.1 µM] | . | 60* | 60*
Oc1cc2c(cc1O)C1c3ccc(O)c(O)c3OCC1(O)C2 (stereo not drawn) | 7.9µM* | -10 | 13µM* | 7.1µM* | 0.18µM* | -74* | 24* | 27* | TbPGK inh=5.8µM*
O=C(CSc1ncc(S(=O)(=O)c2ccc(Cl)cc2)c(=O)[nH]1)Nc1cccc(C(F)(F)F)c1 | ? | -9 | ? | -26% | -2% | . | . | .
CC(CC(C#N)(c1ccccc1)C(C)C)N(C)C (stereo not drawn) | . | -4 | . | . | . | . | . | .
CCS(=O)(=O)Nc1ccc2c(c1)C(=O)N(C)[C@@H]1CC[C@H](CC(=O)OC)O[C@H]1CO2 | . | -4 | . | . | . | . | . | .
CCOc1nc(Nc2ccc(OC)cc2)nc(OCC)n1 | ? | -14 | 1% | 20µM* | ? | -3 | 67* | ?
Cc1ccc(S(=O)(=O)CCC(=O)OCC(=O)NCc2ccc(Cl)cc2)cc1 | 37% | -2 | 2% | -7% | 8% | 2 | . | .
Cc1cc2oc(C(=O)Nc3cccc(-c4nc5ccccc5o4)c3)c(C)c2cc1Cl | 5% | 6 | -3% | -13% | -6% | . | . | .
COc1cc(-c2noc(C)c2/C=C/c2ccc(C(=O)O)cc2)cc(OC)c1OC | ? | -1 | 14µM* | 13µM* | 71µM* | -3 | 42* | 27*
O=C(O)CCNc1cc(N2CCN(C(=O)c3ccco3)CC2)c2noc3c2c1C(=O)c1ccccc1-3 | ? | -61* | 18µM* | 3.2µM* | 13µM* | -58* | 17* | 6.7* | TbPGK inh=21µM*;Pol kappa inh-2=?
O=Cc1cccn1-c1cccc([N+](=O)[O-])c1 | 13% | -1 | ? | 7% | -2% | ? | . | .
CC(C)CC(NC(=O)c1ccccc1)C(=O)N/N=C/c1ccco1 (stereo not drawn) | ? | -2 | 89µM* | 14µM* | ? | -18 | . | ? | TbPGK inh=?
CCN(CC)CC(=O)Nc1c(C)cccc1C(=O)OC | . | 2 | . | . | . | . | . | .
COC(=O)\C(C(C)=O)=C(/C=C/C=C/C=C/N(C)C)N(C)C | 4µM* | -13 | 10µM* | 2.8µM* | 22µM* | 1 | 15* | 6* | TbPGK inh=4.1µM*;Pol kappa inh-2=5.3*
O=C(O)Cc1ccc(NC(=O)c2ccc3c(c2)C(=O)N(Cc2ccco2)C3=O)cc1 | 11µM* | 2 | -7% | 4µM* | ? | -22 | 60* | 24*
CC(C)CCNC(=O)c1ccc(Cn2c(=S)[nH]c3ccccc3c2=O)cc1 | ? | -2 | ? | ? | 0% | 1 | ? | .
CCOc1ccc(-c2nc(SCC(=O)Nc3ccc(C)c(C)c3)n3[nH]c(=O)cc3n2)cc1 | ? | 1 | 3.2µM* | 50µM* | -26% | . | 27* | 85* | TbPGK inh=16µM*
COc1cc(/C=N\NC(=O)c2ccc(Cn3nc([N+](=O)[O-])c(Cl)c3C)o2)ccc1O | -4% | 3 | -7% | -14% | -28% | 1 | . | .
Clc1ccc(-c2nnn3c2nc(NCc2ccc4c(c2)OCO4)c2ccccc23)cc1 | 28% | 1 | 4% | -10% | -14% | . | . | .
CCN(CC)c1ccc(C=C2C(=O)OC3(CCCCC3)OC2=O)cc1 | ? | -7 | 1% | -1% | -2% | -1 | . | .
O=C(/C=C/c1ccco1)OCC(=O)c1cccc([N+](=O)[O-])c1 | ? | 2 | ? | -8% | -12% | 1 | . | .
COc1ccc(-c2nn(-c3ccccc3)cc2/C=C2/SC(=S)N(CCC(=O)O)C2=O)c(C)c1 | ? | 7 | 32µM* | 32µM* | ? | -8 | 75* | ?
COc1ccc(C(=O)/C=C/c2ccc(OCc3ccccc3)cc2)cc1CSCC(=O)O | 45µM* | 1 | 5% | 45µM* | -20% | -21 | ? | ?
SMILES | POLI inh | PI4K2A block | Pol beta inh | Pol eta inh-1 | Pol kappa inh-1 | PI5P4Ka inh | Pol iota confirm | Pol eta inh-2 | others
COc1ccc2nc(-n3c(C)ccc3C)sc2c1 | -2% | -6 | -10% | -13% | -4% | . | . | .
Cc1cc[n+](-c2[nH]c(=O)sc2/C=N/N=C(\[O-])c2ccncc2)cc1 | 40µM* | -10 | ? | 79µM* | ? | -7 | 53* | 76*
C/C=C/C=C\C(=O)Nc1cccc(C2=NOC3(C2)C[C@@H](C(N)=O)N(C(=O)/C(C)=C/C)C3)c1 (stereo partly drawn) | 16µM* | ? | -1% | 18µM* | 50µM* | -11 | 11* | 17*
Cc1[nH][nH]c(=O)c1C(c1ccc(-c2ccc(C(=O)O)cc2)o1)c1c(C)[nH][nH]c1=O | 4.5µM* | -55* | 25µM* | ? | -34% | ? | 60* | ?
O=C(N/N=C/c1ccc(-c2ccc(Cl)c(C(=O)O)c2)o1)c1cc2c(ccc3ccccc32)o1 | 18µM* | -6 | ? | 11µM* | 32µM* | -80* | 75* | 19*
CC1CCN(S(=O)(=O)c2ccc3[nH]c(=O)c(=O)[nH]c3c2)CC1 | 3%[58.9 µM] | 3 | 24% | -12% | -18% | . | . | .
Cc1ccccc1Nc1cc2ccccc2c(=O)[nH]1 | ? | ? | -12% | 11µM* | -11% | -10 | 75* | 38*
CCOC(=O)c1c(-c2ccccc2)oc2ccc(N(C(C)=O)S(=O)(=O)c3cc(C)ccc3C)cc12 | -3% | -1 | 15% | -5% | 9% | . | . | .

Source: PubChem BioAssay
